From PubChem
Shown are actives, neighbours in structure and some others; about 6.6% of the full set was active somewhere.
TGFb inhibitor: TGF-b pathway inhibition. HepG2 CAGA-GFP TGF-b/SMAD3 reporter, GFP fluorescence, 18 h; TGF-beta stimulated, 500 pg/mL final. Potency, µM (highest dose often 46.1 µM), for the others: top-dose activity, negative = inhibition, actives largely listed as inhibitors. 410,000 compounds, 1.2% hits; further: on the % scale 0 is the no-effect control and ±100 the full control effect; nearly all actives have a fitted effect of over 65% in size
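Smad-responsive CAGA-GFP expression was quantified in HEPG2 cells exposed to compounds and 500 pg/mL final TGF-beta for 18 h at 37 degrees C; unstimulated wells defined full inhibition.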
KB-V1 cytotox: KB-V1 MDR subline cytotoxicity; KB-V1 MDR cells viability, CellTiter-Glo, 72 h; AID 1347076; Potency, µM (top dose mostly 46.1 µM), most hits filed as cytotoxic; 400,000 compounds, 3.4% hits; further: on the % scale 0 is the no-effect control and ±100 the full control effect; nearly all actives have a fitted effect of over 60% in size
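KB-V1 MDR subline cells in DMEM (phenol-red free, 10% FBS) exposed to compounds in qHTS concentration series for 72 h at 37 degrees C. Viability read by CellTiter-Glo luminescence; concentration-effect curves fitted after normalization and correction.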
KB-3-1 cytotox: KB-3-1 parental cell cytotoxicity; KB-3-1 viability, CellTiter-Glo ATP luminescence, 72 h; Potency, µM (titrated, usually from 46.1 µM), most hits filed as cytotoxic; 400,000 compounds, 1.4% hits; AID 1347075; further: on the % scale 0 is the no-effect control and ±100 the full control effect; nearly all actives have a fitted effect of over 60% in size
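Viability of parental KB-3-1 cells, measured by CellTiter-Glo luminescence, followed a 72 h incubation at 37 °C with pinned compounds in phenol-red-free DMEM containing 10% FBS.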
HT1080-NT tox: kills 2HG-producing HT-1080-NT fibrosarcoma cells; 360,000 compounds, 1.6% hits; HT-1080-NT fibrosarcoma viability, CellTiter-Glo ATP luminescence, 48 h; AID 686970; Potency, µM (titrated, usually from 46.1 µM), inactives show at the top dose activity, negative = less viability, most hits filed as cytotoxic;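 further: NT is the 2HG producing partner of a matched IDH1 knockdown line; 0% = DMSO-treated cells and -100% = media-only wells without cells; nearly all actives have a fitted effect of over 55% in size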
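HT-1080-NT fibrosarcoma cells (2HG-overproducing), 750 cells/well in RPMI with 5% FBS, dosed after 2 h and incubated 48 h at 37C. CellTiter-Glo luminescence normalized to DMSO and no-cell wells; concentration-response curves fitted and classed.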
HepG2 tox-1: HepG2 cytotoxicity, counter-screen for TGF-b inhibitors; HepG2 CAGA-GFP viability, ATP luminescence, 18 h; Potency, µM (doses to about 46.1 µM), for the others: at the top dose activity change, negative = cytotoxicity, hits mostly cytotoxic; 410,000 compounds, 0.76% hits
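HepG2 CAGA-GFP cells (1000/well, DMEM with 1% FBS) received compound, then TGF-beta at 500 pg/mL final, and were incubated 18 hours at 37 degrees C. Viability was read by CellTiter-Glo luminescence. Media-only wells were set as complete cell-killing and DMSO as no toxicity.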
HT1080 IDH1KD tx: HT-1080 IDH1 knockdown cell toxicity (counter line); HT-1080 IDH1 knockdown viability, ATP luminescence, 48 h; Potency, µM (series often up to 46.1 µM), without a hit: at the highest dose activity, negative = toxicity, usual class: cytotoxic; 360,000 compounds, 2% hits;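 further: 0% = DMSO wells and -100% = cell-free medium wells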
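Using the IDH1-knockdown HT-1080 line run in the same batch and compound series as the NT line, viability after 48 h at 37 °C was determined by CellTiter-Glo luminescence and expressed as % activity.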
TGFb confirm: confirmation of TGF-b signaling inhibitors in HepG2 reporter cells. HepG2 CAGA-GFP TGF-b reporter, GFP fluorescence, 18 h; cells stimulated with TGF-beta, 500 pg/mL. 1,600 compounds, 63% hits. Potency, µM (titrated, usually from 46.1 µM), without a hit: at the highest dose activity, negative = inhibition, usual class: inhibitors. shares compounds with TGFb inhibitor; further: on the % scale 0 is the no-effect control and ±100 the full control effect; nearly all actives have a fitted effect of over 65% in size
HepG2 tox-2: counter-screen for TGF-b inhibitors: cytotoxicity in HepG2 cells; shares compounds with TGFb inhibitor; HepG2 CAGA-GFP viability, ATP luminescence, 18 h; cells stimulated with TGF-beta, 500 pg/mL; Potency, µM (top dose mostly 46.1 µM), for inactives: at the top dose activity, negative = cytotoxicity, actives largely listed as inhibitors; 1,600 compounds, 27% hits; AID 720535; further: on the % scale 0 is the no-effect control and ±100 the full control effect; nearly all actives have a fitted effect of over 70% in size
CCL64 TGFb inh: TGF-b inhibition, CCL64 orthogonal assay | shares compounds with TGFb inhibitor | CCL64 CAGA-GFP reporter, TGF-b stimulated, GFP fluorescence, 18 h | Potency, µM (doses to about 46.1 µM), for inactives: top-dose activity, negative = inhibition, usual class: inhibitors | 1,600 compounds, 41% hits | AID 720536; further: nearly all actives have a fitted effect of over 65% in size
TGFb COP inh: validation of TGF-b inhibitors in HepG2 COP promoter reporter | shares compounds with TGFb inhibitor | 1,600 compounds, 3% hits | Potency, µM (doses to about 46.1 µM), for the others: at the top dose activity, negative = inhibition, actives largely listed as inhibitors | AID 720537 | HepG2 COP-GFP TGF-b reporter, GFP fluorescence, 18 h; cells stimulated by added recombinant TGF-beta; further: nearly all actives have a fitted effect of over 70% in size
Active calls of the source: *. The call rests on the fitted dose curve; in most records, active means well fitted curve in the direction sought with a large enough effect; inconclusive means small, poorly fitted or top-dose-only effect, or another doubt; inactive means no such curve, though single readings can be large; an effect the other way counts as inactive or inconclusive. Potency means the concentration at half of the fitted maximal effect.

`c1coc(Cn2c(SCc3nc4ccccc4[nH]3)nnc2-c2cnccn2)c1` gave TGFb inhibitor -7%, KB-V1 cytotox inconclusive, KB-3-1 cytotox inactive, HT1080-NT tox -17%, HepG2 tox-1 -37% and HT1080 IDH1KD tx -3%.
For O=C(O)c1ccccc1-c1ccccc1C(=O)NNc1ccccc1 the results were TGFb inhibitor -18%, KB-V1 cytotox inactive, KB-3-1 cytotox inactive, HT1080-NT tox -30%, HepG2 tox-1 -13% and HT1080 IDH1KD tx inconclusive.
`O=S(=O)(c1ccc(NC(=S)NN=Cc2ccccc2O)cc1)N1CCCCC1` gave TGFb inhibitor 13µM*, KB-V1 cytotox 7.3µM*, KB-3-1 cytotox inactive, HT1080-NT tox -11%, HepG2 tox-1 -6%, HT1080 IDH1KD tx inconclusive, TGFb confirm 16µM*, HepG2 tox-2 inconclusive, CCL64 TGFb inh inconclusive and TGFb COP inh 1%.
For OCCCn1c(CCCNc2nc(-c3cccc(Br)c3)cs2)nc2cc(Cl)c(N3CCCCC3)cc21 the results were TGFb inhibitor 10µM*, KB-V1 cytotox inactive, KB-3-1 cytotox inactive, HT1080-NT tox 18µM*, HepG2 tox-1 -8%, HT1080 IDH1KD tx inconclusive, TGFb confirm 13µM*, HepG2 tox-2 -23%, CCL64 TGFb inh inconclusive and TGFb COP inh 37%.
For CCCc1cc2c(cc1NC(=O)c1ccco1)OCO2 the results were TGFb inhibitor inconclusive, KB-V1 cytotox inactive, KB-3-1 cytotox inactive, HT1080-NT tox 1%, HepG2 tox-1 6%, HT1080 IDH1KD tx -4%, TGFb confirm -27%, HepG2 tox-2 2%, CCL64 TGFb inh 0% and TGFb COP inh -2%.
For O=C(Cn1ncc(Cl)c(Cl)c1=O)N1CCN(S(=O)(=O)c2ccc3ccccc3c2)CC1 the results were TGFb inhibitor 4µM*, KB-V1 cytotox inactive, KB-3-1 cytotox 16µM*, HT1080-NT tox 2.6µM*, HepG2 tox-1 -54%, HT1080 IDH1KD tx 3.7µM*, TGFb confirm 2.6µM*, HepG2 tox-2 2.6µM*, CCL64 TGFb inh 5.2µM* and TGFb COP inh -22%.
Screening Cc1ccc(OCC(=O)N/N=C/c2cc([N+](=O)[O-])ccc2N2CCCCC2)cc1 returned TGFb inhibitor inconclusive, KB-V1 cytotox inactive, KB-3-1 cytotox inactive, HT1080-NT tox -11%, HepG2 tox-1 5% and HT1080 IDH1KD tx -16%.
Screening Cc1cc(C)cc(-n2ccnc2SCC(=O)Nc2ccc(C)cc2C)c1 returned TGFb inhibitor inconclusive, KB-V1 cytotox inactive, KB-3-1 cytotox inactive and HepG2 tox-1 -38%.
For O=C(CC[C@H]1O[C@@H](n2ccc(=O)[nH]c2=O)[C@H](O)[C@@H]1O)NCCCc1ccccc1 the results were TGFb inhibitor 1%, KB-V1 cytotox inactive, KB-3-1 cytotox inactive, HT1080-NT tox 3%, HepG2 tox-1 9% and HT1080 IDH1KD tx 11%.
`CN(CC(=O)Nc1cccc(F)c1)C(=O)c1cccc(S(=O)(=O)N2CC3(C)CC2CC(C)(C)C3)c1` (stereo not drawn) gave TGFb inhibitor 11µM*, KB-V1 cytotox inconclusive, KB-3-1 cytotox inactive, HT1080-NT tox -13%, HepG2 tox-1 -21%, HT1080 IDH1KD tx -22%, TGFb confirm 16µM*, HepG2 tox-2 -29%, CCL64 TGFb inh inconclusive and TGFb COP inh 47%.
Screening CCN(C(=O)c1cc2c(C)nc3ccccc3c2o1)c1cc(Cl)ccc1OC returned TGFb inhibitor 10µM*, KB-V1 cytotox inconclusive, KB-3-1 cytotox inconclusive, HT1080-NT tox inconclusive, HepG2 tox-1 8%, HT1080 IDH1KD tx inconclusive, TGFb confirm inconclusive, HepG2 tox-2 -18%, CCL64 TGFb inh inconclusive and TGFb COP inh -3%.
`COc1ccc(C2CC(=O)c3cnc(N4CCN(Cc5ccccc5)CC4)nc3C2)cc1` (stereo not drawn) gave TGFb inhibitor 20%, KB-V1 cytotox inactive, KB-3-1 cytotox inactive, HT1080-NT tox -11%, HepG2 tox-1 -8% and HT1080 IDH1KD tx -10%.
For Oc1c(N=Nc2nn[nH]n2)ccc2ccccc12 the results were TGFb inhibitor 4.5µM*, KB-V1 cytotox inconclusive, KB-3-1 cytotox inconclusive, HT1080-NT tox inconclusive, HepG2 tox-1 5.6µM*, HT1080 IDH1KD tx inconclusive, TGFb confirm 7.3µM*, HepG2 tox-2 15µM*, CCL64 TGFb inh 21µM* and TGFb COP inh inconclusive.
For FC(F)(F)c1nc2ccccc2n2c(-c3ccc(Cl)cc3)nnc12 the results were TGFb inhibitor 4.5µM*, KB-V1 cytotox 5.8µM*, KB-3-1 cytotox 4.6µM*, HT1080-NT tox 5.8µM*, HepG2 tox-1 -32%, HT1080 IDH1KD tx 4.6µM*, TGFb confirm 5.2µM*, HepG2 tox-2 inconclusive, CCL64 TGFb inh 12% and TGFb COP inh 66%.
Screening Cc1cccc(N(C(=O)Cn2nnc(-c3ccccc3F)n2)C(C(=O)NC(C)(C)C)c2ccncc2)c1 (stereo not drawn) returned TGFb inhibitor 18%, KB-V1 cytotox inactive, KB-3-1 cytotox inactive, HT1080-NT tox 12%, HepG2 tox-1 -5% and HT1080 IDH1KD tx 23%.
CCOC(=O)Nc1oc2ccccc2c(=O)c1C was read as TGFb inhibitor 13%, KB-V1 cytotox inactive, KB-3-1 cytotox inactive, HT1080-NT tox 12%, HepG2 tox-1 -5% and HT1080 IDH1KD tx 7%.
